The values below come from PubChem BioAssay AID1851 (National Center for Advancing Translational Sciences (NCATS), 2009).

Several values for one entry are separate records, joined by “and”; a condition that tells them apart may be missing. Equal values may be shown once. In all, about 16,000 compounds went through this assay and about 2,600 (16%) were called active. Another 20% or so got no clear call; they are omitted. These entries were drawn from the full list. A number with no mark means an inactive call. The call rests on the fitted dose curve; in most records, active means well fitted curve in the direction sought with a large enough effect; inconclusive means small, poorly fitted or top-dose-only effect, or effect the other way; inactive means no such curve, though single readings can be large or run the other way. Peptide text beside a SMILES is read from it. * marks the point of attachment. Cbz = O=C(OCc1ccccc1)*
On the % scale 0 is the no-effect control and ±100 the full control effect.

Sequence of Cytochrome P450 2D6 (Homo sapiens) (P10635 whole entry, looked up): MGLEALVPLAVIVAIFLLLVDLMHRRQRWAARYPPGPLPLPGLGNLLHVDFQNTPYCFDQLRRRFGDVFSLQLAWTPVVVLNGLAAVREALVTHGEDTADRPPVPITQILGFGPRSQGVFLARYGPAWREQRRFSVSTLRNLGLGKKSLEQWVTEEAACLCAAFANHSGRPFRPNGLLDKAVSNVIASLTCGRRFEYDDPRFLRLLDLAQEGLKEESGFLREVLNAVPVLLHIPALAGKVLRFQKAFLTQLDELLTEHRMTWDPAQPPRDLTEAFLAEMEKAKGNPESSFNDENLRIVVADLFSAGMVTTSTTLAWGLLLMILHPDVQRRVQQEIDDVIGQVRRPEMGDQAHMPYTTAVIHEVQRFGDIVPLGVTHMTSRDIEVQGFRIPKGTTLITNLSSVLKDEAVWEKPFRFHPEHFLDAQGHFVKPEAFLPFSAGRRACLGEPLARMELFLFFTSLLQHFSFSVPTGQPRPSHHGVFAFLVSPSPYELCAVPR

The test addresses Cytochrome P450 2D6 (Homo sapiens) (UniProt P10635). Kind of test: Cytochrome panel assay with activity outcomes. The following applies: recombinant CYP, pro-luciferin dealkylation, luminescence, p450-cyp2d6; series mostly up to 57.1 µM; activity, negative = inhibition: at the top concentration.
For the compound `COC(=O)CCC(NC(=O)OCc1ccccc1)C(=O)NC(CC(C)C)C(=O)OC` (stereo not given) (Cbz-Glu(OMe)-Leu-OMe; configuration not given here), the “activity, negative = inhibition” value is 15.2%.

On to `CCOC(=O)N1CCN(CC(=O)c2ccc3c(c2)CCN3)CC1`, for which the “activity, negative = inhibition” value is -23.3%. Take `CSc1nc(Oc2ccc(=O)[nH]n2)nc(N(C)C)n1`: the “activity, negative = inhibition” value is -21.1%. The same measure, in the same setting: then `CC(=O)N1CCC2(CC1)CN(c1ccccn1)C2`, with -17.2%; and `COc1cccc([C@@H]2Oc3ccc(OC)cc3/C(=N/O[C@@H](C)c3cn([C@H]4COC[C@H]4O)nn3)[C@@H]2O)c1`, with -18.2% [at 11.4 µM]. Take `CCOC(=O)N/N=C1/C[C@@H](O)[C@@H](O)[C@@H]2[C@@H]3C(=O)N(Cc4ccc5c(c4)OCO5)C(=O)[C@H]3CC[C@@H]12`: the “activity, negative = inhibition” value was 6.47% [at 11.4 µM].

Consider `CCOCCCNC(=O)CCS(=O)(=O)Cc1ccc(C)cc1`, for which the “activity, negative = inhibition” value was -3.09%. For `COC(=O)[C@@H]1[C@@H]2C[C@H]3c4[nH]c5ccccc5c4CCN3C[C@@H]2CC[C@@H]1OS(=O)(=O)O`, the activity, negative = inhibition is -18.5% [at 11.4 µM]. On the same count and under the same terms, as for `O=C(NCCOc1nc(N2CCOCC2)nc(N2CCOCC2)n1)Nc1ccccc1`, the figure is 6.07%.

For `Clc1ccc2[nH]cc(-c3nnnn3-c3ccccc3)c2c1`, the AC50 was 28.2 µM (active). Regarding `CC(C)C(O)(C(C)C)C(C)C`, the activity, negative = inhibition was 8.61% [at 11.4 µM]. On to `CC(=O)OCC1=C(C(=O)O)N2C(=O)[C@@H](NC(=O)CSc3ccncc3)[C@@H]2SC1`, for which the activity, negative = inhibition is -9.3% [at 25.6 µM].

On to `CCCCN(C)CCCNC(=O)CS(=O)Cc1nc(-c2ccc(OC)c(OC)c2)oc1C` (stereo not given), for which the AC50 is 11.2 µM (active). Regarding `COc1ccc(N2CCN(CCNC(=O)c3c(C)cc(=O)oc3C)CC2)cc1`, the “activity, negative = inhibition” value is 2.34%. The same measure, in the same setting: then `O=C1CC(=Nc2ccccc2)NN1c1ccccc1`, with -10.4%; and `COc1cc2c(C(=O)NCc3ccc(C)o3)cn(CC(C)C)c(=O)c2cc1OC`, with -14.4%. For `O=C(NCc1ccc(Cl)cc1)c1ccc(Cl)cc1[N+](=O)[O-]`, the “activity, negative = inhibition” value was -15.3%. On to `COc1ccccc1N1CCN(CCCCNC(=O)c2ccc3ccccc3c2)CC1`, for which the concentration at half-maximal activity (AC50) is 3.16 µM (active) and 3.98 µM (active). Consider `C=CCNc1sc(C(=O)c2ccc(C)cc2)c(N)c1C#N`, for which the “activity, negative = inhibition” value is 6.69%.

On to `Nc1cc2c(nc3c4ccccc4c(N)cc3[n+]2-c2cccc3ccccc23)c2ccccc12` (tested in a mixture with another compound), for which the concentration at half-maximal activity (AC50) (as a rule, the concentration at which the activity in the assay is half-maximal) is 1.58 µM (active). For the compound `O=C(O)CCC(=O)N1CCc2cc(S(=O)(=O)NCc3cccs3)ccc21`, the “activity, negative = inhibition” value is -0.0327%. Same read-out and setting: as for `Nc1ccc(Oc2ccc3nc(-c4ccccc4)c(-c4ccc([N+](=O)[O-])cc4)nc3c2)cc1`, the figure is 10.3%. `CS(=O)(=O)Nc1cccc(-c2nc(NCc3ccccc3)c3ccccc3n2)c1`: the AC50 is 20 µM (active). Consider `Cc1cc(Cc2c(C)c(C)c(Cc3cc(C)cc(C(C)(C)C)c3O)c(C)c2C)c(O)c(C(C)(C)C)c1`, for which the activity, negative = inhibition was 12% [at 11.4 µM]. For `CS(=O)(=O)N1CCC[C@@]2(CCN(C(=O)Nc3cccc(F)c3)C2)C1`, the “activity, negative = inhibition” value is 5.14%.
